# Reference: PubChem BioAssay
# Where “and” joins values, the source holds several entries; their conditions need not be identical. Identical values can stand only once. Some structures have more than one record in an assay (separate samples or runs), and their calls can disagree. Calls of active or inactive are those of the source.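 The calls were made as follows, unless noted: active = compounds whose cell count with miR-34 switched on is under 0.7 times the count with it off; inactive = the rest.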
# Legend:
# [1] = sensitizers of A549 cells to miR-34 induction, primary screen, imaging, A549 dox-inducible miR-34, nuclei and caspase counts (AID 1347080); conditions: A549 miR-34 inducible, Hoechst nuclei count, 48 h
# [2] = survival rescue of mitochondrial mutant cells in low glucose, primary screen, MELAS cybrids, Rieske KO mouse fibroblasts, CellTiter-Glo (AID 1508586;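 active = mean z-score across replicates of 1.96 or higher in either the MELAS or the Rieske mutant cell line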;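 also: z relative to plate mean and SD of compound and empty wells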)
# [3] = stronger effect = lower value, cell number ratio, induced over uninduced
# [4] = measured here: relative caspase fold change +Dox/-Dox
# [5] = measured here: total cells with miR-34 induction, stronger effect = lower value
# [6] = measured here: total cells without miR-34 induction
# [7] = MELAS cybrid survival, CellTiter-Glo 48 h, stronger effect = higher value
# [8] = Rieske KO mouse fibroblast survival, CellTiter-Glo 72 h
# Also: test concentration not given here.
SMILES,"fold change [1, 3]","fold change [1, 4]","cell count [1, 5]","cell count [1, 6]","z-score [2, 7]","z-score [2, 8]"
Cc1cc(C)c(C=C2C(=O)Nc3ccccc32)[nH]1,0.941 (inactive),0.528,5670,6030,0.363 (inactive),-0.0507
CC(NC(=O)C(O)c1cc(F)cc(F)c1)C(=O)NC1C(=O)N(C)c2ccccc2-c2ccccc21 (centres undefined),0.896 (inactive),0.875,8040,8970,-0.323 (inactive),1.18
O=CC(O)C(O)C(O)C(O)CO (centres undefined),0.892 (inactive),0.805,8030,9000,-0.158 (inactive),-0.000567
COc1cccc2c1C(=O)c1c(O)c3c(c(O)c1C2=O)C[C@@](O)(C(C)=O)CC3O[C@H]1CC(N)C(O)C(C)O1 (some centres undefined),0.959 (inactive),0.948,2300,2390,2.59 (active),-0.443
COc1cccc2c1C(=O)c1c(O)c3c(c(O)c1C2=O)C[C@@](O)(C(=O)CO)CC3O[C@H]1CC(N)C(O)C(C)O1 (some centres undefined),0.879 (inactive) and 1.08 (inactive),1.03 and 0.95,1470 and 1780,1680 and 1650,5.38 (active) and -0.136 (inactive),4.45 and -2.31
CC(C)C(=O)Oc1ccc(CO)cc1C(CCN(C(C)C)C(C)C)c1ccccc1 (centres undefined),0.941 (inactive),0.385,8240,8760,0.0306 (inactive),0.055
CCCCCOC(=O)Nc1nc(=O)n(C2OC(C)C(O)C2O)cc1F (centres undefined),0.881 (inactive),1.03,6790,7710,-0.294 (inactive),0.792
COc1c(C)c2c(c(O)c1CC=C(C)CCC(=O)O)C(=O)OC2,1.08 (inactive),0.86,3150,2920,0.238 (inactive),0.269
CC(C)OC(=O)OCOP(=O)(COC(C)Cn1cnc2c(N)ncnc21)OCOC(=O)OC(C)C (centres undefined),0.941 (inactive),0.831,7870,8370,-0.399 (inactive),0.463
O=C1c2c(O)cc(O)cc2OC(c2cc(O)c(O)c(O)c2)C1O (centres undefined),0.92 (inactive),0.77,9760,10600,-0.325 (inactive),0.635
CC1CCN(CCC2CCCN2S(=O)(=O)c2cccc(O)c2)CC1 (centres undefined),0.96 (inactive),0.546,7750,8080,-0.371 (inactive),-0.0766
CCOc1ccccc1OC(c1ccccc1)[C@H]1CNCCO1 (some centres undefined),0.858 (inactive),1.73,8800,10300,-0.71 (inactive),-0.166
COc1cc(C2c3cc4c(cc3C(OC3OC5COC(c6cccs6)OC5C(O)C3O)C3COC(=O)[C@H]23)OCO4)cc(OC)c1O (some centres undefined),1.06 (inactive),0.936,1550,1460,0.486 (inactive),0.638
CC(C)c1ccc(NC(=O)Cn2cnc3c2c(=O)n(C)c(=O)n3C)cc1,0.933 (inactive),1.42,7540,8090,0.298 (inactive),-0.444
C[C@]12CCC(O)CC1=CCC1C2CC[C@]2(C)C(n3cnc4ccccc43)=CCC12 (some centres undefined),0.927 (inactive),0.715,7740,8340,-0.32 (inactive),-0.165
CNC(=O)C(c1ccccc1)N1CCc2cc(OC)c(OC)cc2C1CCc1ccc(C(F)(F)F)cc1 (centres undefined),1.06 (inactive),0.482,6530,6180,-0.149 (inactive),0.101
Cc1c(C(=O)Nc2ccc(N3CCC(N4CCOCC4)CC3)c(C#N)c2)cnn1-c1ccc(Cl)cc1,0.979 (inactive),0.399,1870,1910,-0.464 (inactive),-0.322
NCCCCCNCC12CC3CC(CC(C3)C1)C2,0.991 (inactive),0.726,8590,8670,-0.291 (inactive),-0.0827
Cc1cc(N2CCOCC2)cc2[nH]c(-c3c(NCC(O)c4cccc(Cl)c4)cc[nH]c3=O)nc12 (centres undefined),1.08 (inactive),0.775,928,858,-0.143 (inactive),-0.73
C[C@]12C=CC(=O)C=C1CC[C@@H]1[C@H]2C(O)C[C@@]2(C)[C@H]1CC[C@@]2(O)C(=O)CO (some centres undefined),0.833 (inactive),1.24,4970,5970,-0.42 (inactive),-1.24
CC(C)CC(NC(=O)C(CCc1ccccc1)NC(=O)CN1CCOCC1)C(=O)NC(Cc1ccccc1)C(=O)NC(CC(C)C)C(=O)[C@@]1(C)CO1 (some centres undefined),0.898 (inactive),1.94,778,867,-0.243 (inactive),-3.69
CCNC(=O)c1[nH]nc(-c2cc(Cl)c(O)cc2O)c1-c1ccc(OC)cc1,1.1 (inactive),0.416,3020,2740,2.3 (active),-0.612
COC(=O)C1C(OC)C(OC(=O)c2cc(OC)c(OC)c(OC)c2)C[C@@H]2CN3CCc4c([nH]c5cc(OC)ccc45)[C@H]3C[C@H]12 (some centres undefined),0.925 (inactive),0.845,7190,7770,-0.484 (inactive),0.995
CC(C)N(CCC(c1ccccc1)c1cc(CO)ccc1O)C(C)C (centres undefined),0.934 (inactive),1.04,9810,10500,-0.366 (inactive),0.299
